In the supplement of paper PMC6555819:

Experiments:
Experiment in all cases: PBM binding z-score (relative to random genomic background probes); higher = stronger binding; sequences stand for … in GC…GCGATTGACAGCGTAGAATGAAGG
[1] = system: PPARg:RXRa DBDmut IVT, anti-RXR (DBD mutation: RXRa K156A/R161A, NR concentration 270 nM, RXRa partner concentration 90 nM)
Method in brief: (§1)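 Custom Agilent 4×180K protein-binding microarrays carried double-stranded probes. Their 34-nt variable regions held direct-repeat seeds, single-nucleotide variants, half-site ablations and random human genomic background sequences. Arrays were incubated 1 h with ligand-free nuclear receptor dimers in PBS pH 7.4, 2% milk, 0.02% Triton X-100, 1 mM DTT, 0.2 mg/mL BSA and 0.4 mg/ml salmon testes DNA. Antibodies against each partner (one per run) detected binding, and scanned fluorescence was regression-normalized. Binding z-scores use random background probes as reference.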

[2] = system: PPARg:RXRa IVT, anti-PPARg (NR concentration 270 nM, RXRa partner concentration 90 nM)
Method in brief: as §1

[3] = system: PPARg DBDmut:RXRa IVT, anti-PPARg (DBD mutation: PPARg1 K132A/R137A, NR concentration 270 nM, RXRa partner concentration 90 nM)
Method in brief: as §1

[4] = system: PPARg DBDmut IVT, anti-PPARg (DBD mutation: PPARg1 K132A/R137A, NR concentration 270 nM)
Method in brief: as §1

[5] = system: PPARg homodimer (NR concentration 180 nM)
Method in brief: as §1

[6] = system: PXR:RXRa (NR concentration 270 nM, RXRa partner concentration 90 nM)
Method in brief: as §1

[7] = system: PXR homodimer (NR concentration 270 nM)
Method in brief: as §1

[8] = system: RARa:RXR (NR concentration 270 nM, RXRa partner concentration 90 nM)
Method in brief: as §1

[9] = system: RARa homodimer (NR concentration 270 nM)
Method in brief: as §1

[10] = system: RARb:RXRa (NR concentration 270 nM, RXRa partner concentration 90 nM)
Method in brief: as §1

[11] = system: RARb homodimer (NR concentration 270 nM)
Method in brief: as §1

[12] = system: RARg:RXRa (NR concentration 270 nM, RXRa partner concentration 90 nM)
Method in brief: as §1

[13] = system: RARg homodimer (NR concentration 270 nM)
Method in brief: as §1

[14] = system: RXRa DBDmut IVT, anti-RXR (DBD mutation: RXRa K156A/R161A, NR concentration 90 nM)
Method in brief: as §1

[15] = system: RXRa homodimer (NR concentration 180 nM)
Method in brief: as §1

[16] = system: THRa:RXRa (NR concentration 90 nM, RXRa partner concentration 90 nM)
Method in brief: as §1

[17] = system: THRa homodimer (NR concentration 90 nM)
Method in brief: as §1

[18] = system: VDR homodimer (NR concentration 270 nM)
Method in brief: as §1

In the case of GCATATACGTAATACAAGGTGAAAGTCCGATTGT, the PBM binding z-score [1] is reported as -0.0308, the PBM binding z-score [2] is reported as 0.718 and the PBM binding z-score [3] is reported as 0.51. For the same sequence, the PBM binding z-score [4] was 1.15, the PBM binding z-score [5] was 0.296 and the PBM binding z-score [6] was 0.381. It also gave a PBM binding z-score [7] of 0.191, a PBM binding z-score [8] of 0.815 and a PBM binding z-score [9] of 0.672. For the same sequence, the PBM binding z-score [10] was 0.666, the PBM binding z-score [11] was 0.656 and the PBM binding z-score [12] was 0.54. It also gave a PBM binding z-score [13] of 0.62, a PBM binding z-score [14] of 0.892 and a PBM binding z-score [15] of 0.528. The PBM binding z-score [16] was 2.44, the PBM binding z-score [17] was 1.16 and the PBM binding z-score [18] was 0.207.
For AGTCAAAGTTCACTAGTTAACGTAAGATTCAGCT, the PBM binding z-score [1] was 0.662, the PBM binding z-score [2] was 2.31 and the PBM binding z-score [3] was 1.15. It also gave a PBM binding z-score [4] of 0.981, a PBM binding z-score [5] of 2.52 and a PBM binding z-score [6] of 4.28. It also gave a PBM binding z-score [7] of 3.24, a PBM binding z-score [8] of 2.94 and a PBM binding z-score [9] of 1.15. For the same sequence, the PBM binding z-score [10] was 4.76, the PBM binding z-score [11] was 3.6 and the PBM binding z-score [12] was 4.87. It also gave a PBM binding z-score [13] of 5.57, a PBM binding z-score [14] of 4.26 and a PBM binding z-score [15] of 3.7. The PBM binding z-score [16] was 1.45, the PBM binding z-score [17] was -0.514 and the PBM binding z-score [18] was 4.04.
For CGAACTAGGTTAAGGACAGTGAATCTCCGCACGC, the PBM binding z-score [1] was 6.49, the PBM binding z-score [2] was 5.67 and the PBM binding z-score [3] was 0.439. It also gave a PBM binding z-score [4] of 1.14, a PBM binding z-score [5] of 1.07 and a PBM binding z-score [6] of -0.145. The PBM binding z-score [7] was 0.015, the PBM binding z-score [8] was 0.949 and the PBM binding z-score [9] was -0.21. For the same sequence, the PBM binding z-score [10] was 1.47, the PBM binding z-score [11] was 1.1 and the PBM binding z-score [12] was 0.615. The PBM binding z-score [13] was 0.965, the PBM binding z-score [14] was 0.432 and the PBM binding z-score [15] was 0.533. For the same sequence, the PBM binding z-score [16] was 3.11, the PBM binding z-score [17] was 3.05 and the PBM binding z-score [18] was -0.012.
For GCTATTAGTGGAAAGGGCAACCGAATGATTCTCG, the PBM binding z-score [1] was 0.437, the PBM binding z-score [2] was 0.575 and the PBM binding z-score [3] was 0.104. The PBM binding z-score [4] was -0.457, the PBM binding z-score [5] was 0.772 and the PBM binding z-score [6] was 0.478. It also gave a PBM binding z-score [7] of -0.0365, a PBM binding z-score [8] of 0.745 and a PBM binding z-score [9] of 0.726. It also gave a PBM binding z-score [10] of 1.93, a PBM binding z-score [11] of 1.77 and a PBM binding z-score [12] of 1.05. For the same sequence, the PBM binding z-score [13] was 1.12, the PBM binding z-score [14] was 0.693 and the PBM binding z-score [15] was 0.775. It also gave a PBM binding z-score [16] of 0.344, a PBM binding z-score [17] of -0.457 and a PBM binding z-score [18] of -0.143.
Work on GCGACTGGGGCAAATCAGGTTACCATAAGGTTGG yielded a PBM binding z-score [1] of 4.37, a PBM binding z-score [2] of 3.69 and a PBM binding z-score [3] of -0.276. The PBM binding z-score [4] was -0.972, the PBM binding z-score [5] was 0.782 and the PBM binding z-score [6] was 1.1. It also gave a PBM binding z-score [7] of -0.422, a PBM binding z-score [8] of 0.759 and a PBM binding z-score [9] of -0.444. It also gave a PBM binding z-score [10] of 1.14, a PBM binding z-score [11] of 1.4 and a PBM binding z-score [12] of 0.714. It also gave a PBM binding z-score [13] of 0.619, a PBM binding z-score [14] of -0.00232 and a PBM binding z-score [15] of 0.576. It also gave a PBM binding z-score [16] of 4.22, a PBM binding z-score [17] of 0.742 and a PBM binding z-score [18] of -0.198.
Sequence AGAATGAGTTTAAGATCAGGGAAACAGAATACAT has a PBM binding z-score [1] of -0.319, a PBM binding z-score [2] of -0.227 and a PBM binding z-score [3] of 0.514. For the same sequence, the PBM binding z-score [4] was 0.367, the PBM binding z-score [5] was 0.191 and the PBM binding z-score [6] was 0.341. The PBM binding z-score [7] was 0.729, the PBM binding z-score [8] was 0.163 and the PBM binding z-score [9] was 0.965. The PBM binding z-score [10] was 0.406, the PBM binding z-score [11] was -0.102 and the PBM binding z-score [12] was 0.254. It also gave a PBM binding z-score [13] of 0.612, a PBM binding z-score [14] of 2.68 and a PBM binding z-score [15] of 0.484. It also gave a PBM binding z-score [16] of 0.276, a PBM binding z-score [17] of -0.184 and a PBM binding z-score [18] of 2.06.
ATCGAAAGGTCGACGAGGTGAGTACACACCGTTT showed a PBM binding z-score [1] of 0.467, a PBM binding z-score [2] of 2.23 and a PBM binding z-score [3] of 0.931. It also gave a PBM binding z-score [4] of 1.06, a PBM binding z-score [5] of 1.57 and a PBM binding z-score [6] of 3.19. For the same sequence, the PBM binding z-score [7] was 0.753, the PBM binding z-score [8] was 3.6 and the PBM binding z-score [9] was 0.262. For the same sequence, the PBM binding z-score [10] was 3.82, the PBM binding z-score [11] was 3.26 and the PBM binding z-score [12] was 4.26. The PBM binding z-score [13] was 4.18, the PBM binding z-score [14] was 1.34 and the PBM binding z-score [15] was 4.5. It also gave a PBM binding z-score [16] of 3.7, a PBM binding z-score [17] of 1.06 and a PBM binding z-score [18] of 2.27.
